Data on 77 compounds can be found in PubChem BioAssay AID1946 (Johns Hopkins Ion Channel Center, 2009).

Molecules are shown by their SMILES. Out of some 2,400 compounds screened, about 180 (7.5%) were called active. This is one part of a sample in which actives are shown more often than they occur.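 Rule for the calls: active = readout below zero, meaning a drop past 3 SD under the dofetilide-free negative control mean; inactive = the rest.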

In the test the target is Potassium voltage-gated channel subfamily KQT member 2 (Rattus norvegicus) (UniProt O88943). Put plainly: rat KCNQ2 channel inhibition by compounds alone, confirmation, counter-screen for hERG block protector project, cell-based, CHO, FluxOR thallium flux (AID 1946). The settings on record: CHO-KCNQ2 cells, FluxOR thallium flux fluorescence; at 10 µM; hits give low values; zero marks the 3-SD hit cutoff.
Chain of Potassium voltage-gated channel subfamily KQT member 2 (Rattus norvegicus) (O88943 whole entry, looked up): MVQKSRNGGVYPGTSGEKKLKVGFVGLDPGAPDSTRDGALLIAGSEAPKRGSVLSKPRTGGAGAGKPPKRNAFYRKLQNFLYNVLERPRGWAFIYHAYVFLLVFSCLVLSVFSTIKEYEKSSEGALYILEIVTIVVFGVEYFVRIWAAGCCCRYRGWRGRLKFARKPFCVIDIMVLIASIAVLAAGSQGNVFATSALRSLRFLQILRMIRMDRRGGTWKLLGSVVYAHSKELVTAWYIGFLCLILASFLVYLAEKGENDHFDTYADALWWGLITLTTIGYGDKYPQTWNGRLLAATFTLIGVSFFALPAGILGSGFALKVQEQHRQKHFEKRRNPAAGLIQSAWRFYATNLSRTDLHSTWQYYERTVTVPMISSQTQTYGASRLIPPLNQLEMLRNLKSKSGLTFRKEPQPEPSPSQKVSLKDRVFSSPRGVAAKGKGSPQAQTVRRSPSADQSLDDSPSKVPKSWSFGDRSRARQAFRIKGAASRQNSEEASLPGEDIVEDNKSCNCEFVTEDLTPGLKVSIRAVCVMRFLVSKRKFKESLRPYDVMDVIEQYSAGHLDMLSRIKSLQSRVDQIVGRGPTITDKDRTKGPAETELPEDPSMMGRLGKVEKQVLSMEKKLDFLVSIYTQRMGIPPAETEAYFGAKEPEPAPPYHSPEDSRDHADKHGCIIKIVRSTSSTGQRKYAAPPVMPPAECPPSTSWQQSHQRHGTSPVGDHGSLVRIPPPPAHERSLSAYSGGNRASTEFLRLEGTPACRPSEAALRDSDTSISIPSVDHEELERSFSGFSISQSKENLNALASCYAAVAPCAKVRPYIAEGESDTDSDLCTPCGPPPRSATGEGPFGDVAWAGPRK
As for `Cc1cccc(N2CCN(C(=O)Cc3c(C(=O)O)[nH]c4ccc(Cl)cc34)CC2)c1C`, the activity change vs negative control was 38.6% (inactive). With `O=C(CN1C(=O)S/C(=C\c2cc(Cl)c(O)c(Cl)c2)C1=O)Nc1ccccc1` the figure was -7.3% (active); with `CC(C)CN1C(=O)/C(=C/c2cccs2)NC1=S`, 113% (inactive).

For the compound `O=C(NC(=S)N(CC1CCC1)CC1CCCO1)c1cccc([N+](=O)[O-])c1` (configuration not stated), the activity change vs negative control was 63.2% (inactive). `C/C(=N/NC(=O)c1cc2ccccc2cc1O)c1ccco1`: the activity change vs negative control was 87.3% (inactive).

In the case of `Cn1nnnc1SCC(=O)Nc1ccccn1`, the activity change vs negative control was 8.7% (inactive).

For `S=c1nc(Cc2ccccc2)[nH]c2ccccc12`, the activity change vs negative control is 98.8% (inactive). For the compound `CCOc1ccc(C(=O)NC(=S)N(Cc2ccccc2)Cc2ccccc2)cc1`, the activity change vs negative control was 15.8% (inactive). In the case of `CSC(=S)N/N=C(\C)c1ccccc1`, the activity change vs negative control was 64.1% (inactive). Take `Cc1ccc(/C=N/Nc2ccc(C(=O)O)cc2)o1`: the activity change vs negative control is 5.5% (inactive). Regarding `Cn1c(=O)c2sccc2n(Cc2cccc(Br)c2)c1=O`, the activity change vs negative control is 10.6% (inactive). With `CN(CC(=O)Nc1ccc(Cl)cc1)C(=O)c1cccc(S(=O)(=O)NCc2ccccc2)c1`, the activity change vs negative control was -2.7% (active). For `COc1ccc(C(=O)CC(=O)C(=O)Nc2ccccc2OC)cc1`, the activity change vs negative control was 19.3% (inactive).

In the case of `Cc1c(C(=O)NC(=S)NCc2cccnc2)oc2ccccc12`, the activity change vs negative control is 5.5% (inactive). `Cc1ccc(C(=O)NNC(=S)NC(=O)c2ccccc2)cc1`: the activity change vs negative control was -4.5% (active).

For `CC1Cc2ccccc2N1C(=S)NC(=O)c1ccc(Cl)cc1Cl` (configuration not stated), the activity change vs negative control was 83.8% (inactive). Regarding `O=C(Nc1nc(-c2ccccc2)c(-c2ccccc2)o1)c1ccc(F)cc1`, the activity change vs negative control was 40.3% (inactive).

Consider `S=c1nc(COc2ccccc2)[nH]c2ccccc12`, for which the activity change vs negative control was 159% (inactive). In the case of `S=c1[nH]c2cc(-c3ccccc3)ccc2o1`, the activity change vs negative control is 114% (inactive).

As for `COC(=O)c1c(NC(=S)Nc2ccc(F)cc2[N+](=O)[O-])sc2c1CCCCC2`, the activity change vs negative control is 25.2% (inactive). With `Nc1nnc(SCC(=O)OCc2ccc(F)cc2)s1` the figure was -2.1% (active); with `O=C(NC(=S)Nc1ccccc1Cl)c1ccco1`, 32.3% (inactive). With `O=C(NC(=S)N1CCCc2ccccc21)c1ccccc1`, the activity change vs negative control was 21.6% (inactive). Turning to `COc1cc(C2C(C#N)=C(N)Oc3c2ccc2ccccc32)ccc1OCC(=O)Nc1ccc(C)cc1` (configuration not stated), the activity change vs negative control was -0.6% (active). For `CCCn1c(SCN2C(=O)c3ccccc3C2=O)nc2cc(Cl)ccc2c1=O`, the activity change vs negative control is 50.5% (inactive). In the case of `C#CCN1C(=O)S/C(=C\c2ccc(-c3ccc(C(=O)O)cc3C)o2)C1=O`, the activity change vs negative control was 7.6% (inactive).

As to `O=c1c2cc(Cl)ccc2nc(-c2ccc(Cl)c(Cl)c2)n1O`, the activity change vs negative control was 150% (inactive). As to `COc1cccc(C(=O)NNC(=O)C(=O)Nc2ccc(C)cc2)c1`, the activity change vs negative control is 99.7% (inactive). For `C=CCn1c(=S)[nH]c2sc3c(c2c1=O)CCCC3`, the activity change vs negative control is 60.7% (inactive). To `CC(NC(=O)NC1CCCCC1)c1ccc2c(c1)OCO2` (configuration not stated) belongs 72.4% (inactive); to `COc1ccccc1Nc1nnc(SCC(=O)Nc2nc(-c3ccc(F)cc3)cs2)s1`, 9.1% (inactive); to `S=c1[nH]c2ccc(Cl)cc2s1`, 115% (inactive).

For the compound `O=C(Nn1cnnc1)c1ccncc1`, the activity change vs negative control is 12.7% (inactive). Turning to `CCC1=NN(C(=O)c2ccc(Cl)cc2)C(O)(c2ccccc2)C1` (configuration not stated), the activity change vs negative control was -0.9% (active). In the case of `COc1ccc(CC(=O)Nc2ccc(-c3noc(-c4ccccc4OC)n3)cc2)cc1`, the activity change vs negative control was 7% (inactive). With `O=C(O)Cn1cc(CN2CCOCC2)c2ccccc21` the figure was 2.7% (inactive); with `C=CCNC(=S)Nc1sc2c(c1C(=O)OCC)CC(C)(CC)OC2` (configuration not stated), 38.9% (inactive); with `CC1CC(C)CN(CCCNC(=O)Cc2c(C(=O)O)[nH]c3ccccc23)C1` (configuration not stated), -0.3% (active). For the compound `CCOc1ccc(N(CC)C(=O)COc2cc(=O)n(C)c3ccccc23)cc1`, the activity change vs negative control was -3.3% (active). `O=C1CCN(S(=O)(=O)c2ccc(Cl)cc2)CCN1`: the activity change vs negative control was -0.2% (active).

Consider `CCOC(=O)NC(=S)Nc1ccc(C(C)(C)C)cc1Br`, for which the activity change vs negative control was 16.6% (inactive). On to `Cc1ccc(C(=O)c2ccccc2C(=O)O)c(O)c1`, for which the activity change vs negative control is 6.4% (inactive). Turning to `COc1cc(NC(=O)CCCOc2ccc(Cl)cc2Cl)c(C(=O)O)cc1OC`, the activity change vs negative control was 4.3% (inactive). On to `CCOc1ccc(-c2cccc(NC(=O)c3ccc(Br)o3)c2)nn1`, for which the activity change vs negative control is -8.6% (active). With `CNC(=O)CSc1nnc(-c2ccco2)n1-c1ccccc1` the figure was 7% (inactive); with `CCOC(=O)NC(=S)Nc1ccc(C(C)(C)C)cc1`, 30.4% (inactive). Consider `CCOc1ccc2nc(N3C(=O)/C(=C/c4ccc(Cl)cc4)NC3=S)sc2c1`, for which the activity change vs negative control was 6.5% (inactive). With `Cc1ccc2nsnc2c1S(=O)(=O)Nc1cccc2nsnc12`, the activity change vs negative control was 27.1% (inactive). As for `O=C(NC(=S)Nc1nc2ccccc2s1)c1cccs1`, the activity change vs negative control was 38.4% (inactive).

`COc1cc(OC)cc(C(=O)NNC(=O)C(=O)Nc2cc(OC)c(Cl)cc2OC)c1`: the activity change vs negative control is 71% (inactive).

In the case of `Cc1ccc(NS(=O)(=O)c2ccc(NC(=O)c3ccccc3C(=O)O)cc2)cc1C`, the activity change vs negative control was 10.8% (inactive). In the case of `O=C(NCc1cccnc1)c1ccc(NS(=O)(=O)c2ccc(F)cc2)cc1`, the activity change vs negative control was 17% (inactive). Turning to `O=C(Nc1ccc(N2CCOCC2)cc1)c1ccc(S(=O)(=O)N2CCCCC2)cc1`, the activity change vs negative control was 10.5% (inactive). To `CCOC(=O)c1sc2nc(C)nc(SCC(=O)N(C)C3CCS(=O)(=O)C3)c2c1C` (configuration not stated) belongs 20.9% (inactive); to `CCOc1cc(N2CCOCC2)c(OCC)cc1NC(=O)CCC1CCCC1`, 104% (inactive). For the compound `CCOC(=O)c1sc2nc(C)[nH]c(=S)c2c1C`, the activity change vs negative control was 32.7% (inactive). `O=c1c2ccc(Cl)cc2nc(-c2cccc(C(F)(F)F)c2)n1O`: the activity change vs negative control was 141% (inactive). Take `Cn1nnnc1SCC(=O)NC1CCCc2ccccc21` (configuration not stated): the activity change vs negative control was -7.8% (active). Consider `COc1ccc(-n2nc(C(=O)NCC(=O)NCc3ccc(F)cc3)c3ccccc3c2=O)cc1OC`, for which the activity change vs negative control is 12.7% (inactive).

Turning to `O=C(NC(=S)Nc1cc(C(F)(F)F)ccc1N1CCOCC1)c1ccco1`, the activity change vs negative control is 11.7% (inactive). In the case of `Cc1cccc(NC(=S)NC(=O)c2ccco2)c1C`, the activity change vs negative control is 77.7% (inactive). As to `COC(=O)c1ccc(C2C(C#N)=C(N)Oc3cc(O)ccc32)cc1` (configuration not stated), the activity change vs negative control is 12.7% (inactive). Consider `COc1ccc(NC(=O)CC23CC4CC(CC(C4)C2)C3)cn1`, for which the activity change vs negative control was 73.9% (inactive).

With `S=c1[nH]c2cc(Cl)ccc2s1`, the activity change vs negative control was 121% (inactive).

With `Cn1cc(CCC(=O)N2CCCC(Nc3ccc(F)cc3)C2)cn1` (configuration not stated), the activity change vs negative control is -2% (active). On to `CC1=CC(=O)C(C(C)C)=CC1=NC(=O)c1ccc(C)cc1`, for which the activity change vs negative control is -1% (active). Regarding `CCCCCC(=O)NNC(=S)NC(=O)c1ccc([N+](=O)[O-])cc1`, the activity change vs negative control is -10.1% (active). With `Cc1ccc(-c2nc3c(Cl)cc(Cl)cc3c(=O)n2O)cc1` the figure was 164% (inactive); with `COc1cccc(C=Nc2cc(C)cc(C)c2)c1O`, 39.5% (inactive); with `O=C(COc1ccccc1Cl)NC(=S)Nc1ccccc1N1CCCC1`, 6.2% (inactive). With `Cc1cc(C)nc(NS(=O)(=O)c2ccc(NC(=O)Cc3ccccc3)cc2)n1`, the activity change vs negative control is 12.6% (inactive).

Consider `CCOc1ccc(NC(=O)CS(=O)CC(=O)NC2CCCc3ccccc32)cc1` (configuration not stated), for which the activity change vs negative control is 8.3% (inactive). Turning to `NC(=O)c1cccnc1Nc1cccc([N+](=O)[O-])c1`, the activity change vs negative control is 0.5% (inactive). For `Cc1c(Cl)cccc1NC(=S)N=Nc1c(O)n(CN2CCOCC2)c2ccccc12`, the activity change vs negative control is 28.6% (inactive). With `O=C1NC(=O)/C(=C/c2cc3c(cc2Br)OCO3)S1` the figure was -0.8% (active); with `O=S(=O)(Nc1ccc(O)c2ccccc12)c1ccc(F)cc1`, 1.7% (inactive). With `COC(=O)CCn1[nH]c(=O)c2ccccc2c1=O`, the activity change vs negative control was 15.6% (inactive).
